# Reference: PubChem BioAssay AID2315 (National Center for Advancing Translational Sciences (NCATS), 2010)
# About 27,000 (9.3%) of roughly 290,000 compounds were called active. Shown is part of a subset that was picked to be rich in actives. Unmarked numbers belong to inactive results. Cut-off read from the data, not from the text of the source: active = inhibition mostly above about 28% (no sharp cut-off); inactive = mostly below about 43%.
# Assay: A qHTS for Small Molecule Inhibitors of Shiga Toxin; note: 0% is about no effect
# Conditions: Vero cells, Shiga toxin protein synthesis inhibition reporter; at 38.7 µM, active compounds read high
row,SMILES,inhibition
1,Cc1nn(CC(=O)Nc2nc3ccccc3s2)c(C)c1[N+](=O)[O-],26.1%
2,COc1ccccc1/C=C/C(=O)NC(=S)N1CCOCC1,106% (active)
3,N/C(=N\OC(=O)CCc1ccccc1)c1cccnc1,55.1% (active)
4,COCCn1cnc2c1c(=O)n(CC(=O)NN)c(=O)n2Cc1ccccc1,14.2%
5,CCOC(=O)N/N=C/c1cn(Cc2ccccc2Cl)c2ccccc12,20.2%
6,OCCN1CCN(c2nnc(-c3ccccc3)c3ccccc23)CC1,-4.9%
7,Cc1ccc(C(=O)OCC(=O)NC(=O)Cc2ccccc2)c(O)c1,-0.702%
8,O=C(NCc1cc(F)cc(C(F)(F)F)c1)C1CCC(=O)N(C2CCCC2)C1 (centres undefined),40.9%
9,COc1cc(C(C(=O)NC2CCCC2)N(Cc2ccccc2)C(=O)c2snc(C(N)=O)c2N)ccc1O (centres undefined),-1.22%
10,CC(=O)Oc1cccc(C(=O)Nc2ccccc2NC(=O)c2cccc(OC(C)=O)c2)c1,-7.51%
11,COc1ccccc1CCNS(=O)(=O)c1cn(C)nc1C,-8.83%
12,CCn1c(=O)c2ccccc2n(CC(=O)N2CCCc3ccccc32)c1=O,-12.6%
13,Cc1occc1C(=O)NNC(=S)NCC(C)C,-8.32%
14,O=c1o[nH]c(-c2ccccc2)c1N=Nc1c(F)cccc1Cl,-2.82%
15,COc1ccccc1OCC(O)CN1CCOCC1 (centres undefined),-3.66%
16,O=C(c1cc2ccccc2s1)N1CCN(c2ccccn2)CC1,9.52%
17,O=C(CNC(=O)c1cccnc1)N/N=C/c1cccnc1,-13%
18,CCOC(=O)C1=C(c2ccccc2)NC(=S)NC1c1ccc(Cl)cc1 (centres undefined),-13.4%
19,Cc1ccc(NC(=O)Nc2nnc(-c3ccncc3)s2)cc1,-16.3%
20,COc1ccc(/C=N/OCc2ccccc2C#N)c(OC)c1,70.8% (active)

row,SMILES,inhibition
1,CCN(CC)CCCNC(=O)c1cc2c(=O)[nH]c3ccc(C)cc3c2s1,-4.39%
2,O=S(=O)(c1ccc(F)cc1)N1CCN=C1SCc1cccc(F)c1,-6%
3,O=C(/C=C/c1ccc(Cl)cc1)Nc1ccc(S(=O)(=O)Nc2ncccn2)cc1,17%
4,Cc1cccc(N(CC(=O)Nc2ccc(-c3nc4ccc(C)cc4s3)cc2)S(C)(=O)=O)c1,146% (active)
5,N#Cc1cc([N+](=O)[O-])ccc1NCC1CCCO1 (centres undefined),-5.89%
6,N#Cc1ccc(CSc2nnc3ccccn23)cc1,-7.41%
7,CCOC(=O)c1cc(S(=O)(=O)NCCc2ccc(OC)c(OC)c2)cn1C,-9.15%
8,CCOC(=O)N1CCC(N2Cc3cccc(C(=O)Nc4c(C)cccc4CC)c3C2=O)CC1,3.74%
9,CCOc1ccc(NC(=O)C(C)N2C(=O)c3ccccc3C2=O)cc1 (centres undefined),-15.9%
10,COc1ccc(-c2nn(-c3ccccc3)cc2/C=C\C(=O)Nc2ccc(C(=O)O)cc2)cc1,-20.1%
11,Cc1cccc(N2C(=O)c3ccc(C(=O)Nc4cccc(C(=O)O)c4)cc3C2=O)c1,19%
12,COc1cc2ccccc2cc1C(=O)Nc1ccccc1C,32.5% (active)
13,Cc1ccc(OCC(=O)Nc2ccc(S(=O)(=O)Nc3ccccn3)cc2)cc1,2.76%
14,COc1ccc(NC(=O)CCN2CCCC2)c(OC)c1,-1.84%
15,Cc1ccc(S(=O)(=O)N(CC(O)CN2CCCCC2)c2cccc([N+](=O)[O-])c2)cc1 (centres undefined),-3.58%
16,Cc1nccn1CCCNC(=O)CC1C(=O)NCCN1Cc1ccc(Cl)c(F)c1 (centres undefined),-1.1%
17,COc1ccc(C2CC(O)(c3ccccc3)Oc3cc(C)cc(C)c32)cc1 (centres undefined),17.1%
18,Cc1cc(NC(=O)c2ccc(F)cc2)ccc1NC(=O)c1ccco1,39.7%
19,CCOc1ccc(N/C=C/C(=O)c2ccccc2)cc1,69.8% (active)
20,CC(=O)N(C)c1ccc(NC(=O)Nc2cccc3ccccc23)cc1,77.5% (active)

row,SMILES,inhibition
1,O=C(NCC1CCCO1)c1cc(-c2ccccc2)nc2ccccc12 (centres undefined),15%
2,O=C(NC(=S)Nc1ccc(Cl)c(C(=O)O)c1)c1cncc(Br)c1,14.6%
3,COc1ccc(-c2nc3cc([N+](=O)[O-])ccc3o2)cc1OC,27.9%
4,Cc1cc(C)cc(N(CC(=O)NC2CCCC2)C(=O)CCC(=O)Nc2cc(C)on2)c1,-3.5%
5,COc1ccc(NC(=O)C2CCCN(S(=O)(=O)c3cccc4cccnc34)C2)cc1 (centres undefined),-1.64%
6,COc1ccc(Nc2ccc([N+](=O)[O-])cn2)cn1,25.8%
7,COc1ccc(CNS(=O)(=O)c2ccc(-c3cnc(C4CC4)o3)cc2)cc1,-4.74%
8,CN(Cc1nc2ccc(F)cc2[nH]1)Cc1nc(CC2CC2)no1,48% (active)
9,CC(C)Sc1ncnc2c1cnn2-c1ccccc1,96.6% (active)
10,Brc1ccccc1CN1CCC(Cc2ccccc2)CC1,14.5%
11,O=C(c1ccc2c(c1)OCO2)N1CCN(C(=O)c2ccco2)CC1,17%
12,Cc1cc(=O)n2[nH]c(-c3cccc(Cl)c3)cc2n1,39.8%
13,CCOC12CC(C)(C)CC(C)(CC3=C1C(=O)CC(C)(C)C3)C2 (centres undefined),-2.06%
14,COc1ccc2oc(C(=O)NCC(Cc3ccccc3)N(C)C)c(C)c2c1 (centres undefined),19.2%
15,COc1ccc(CCNCc2c(-c3ccccc3)n(C)c3ccccc23)cc1,11.5%
16,COc1ccc(-c2cc(=O)oc3cc(OC(C)C(=O)NCC4CCC(C(=O)O)CC4)ccc23)cc1 (centres undefined),-4.72%
17,O=C(c1cc2ccccc2o1)N1CCN(Cc2ccccc2)CC1,22.5%
18,Nc1nonc1C(=O)NCCc1ccccc1,66.7% (active)
19,Cc1cc(C)nc(N2CCC(C(=O)Nc3ccc4c(c3)OCCO4)CC2)n1,51.5%
